For 28 molecules, outcome, Potency and IC50 (viability decrease) results are on record in PubChem BioAssay (NCATS).

Molecules are shown by their SMILES. Results filed as inconclusive are left out. The source made the active and inactive calls. Unless noted, calls come from the whole dose curve; as a rule, active = well fitted curve in the direction sought with a large enough effect; inconclusive = small, poorly fitted or top-dose-only effect, or another doubt; inactive = no such curve, though single readings can be large; an effect the other way counts as inactive or inconclusive.

Assay [1] is described as follows: qHTS assay for measurement of the activity of small molecule inhibitors on Zika virus induced Caspase-3 activity in human iPSC derived neural progenitor cells (hNPCs) (AID 1224857). Note: nearly all actives have a fitted effect of over 65% in size. A digest of the protocol:
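Cells were plated at 350 per well and grown 16 to 20 hours. Compound pretreatment lasted one hour, after which ZIKV (2 FFU/cell) was added for 6 hours. Percent inhibition was normalized between uninfected and infected controls.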
(In qHTS, concentration-response curves come from the screen itself.)

A short description of assay [2]: qHTS assay for measurement of the activity of small molecule inhibitors on Zika virus induced Caspase-3 activity in human astrocytoma cells (AID 1224859). In outline:
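Percent inhibition of virus-induced caspase-3/7 signal is calculated against uninfected and ZIKV-infected control cells. Cells are SNB-19, infected at 2 FFU/cell for 6 h after 1 h compound exposure.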

Assay [3] can be described thus: qHTS assay to identify small molecule inhibitors of chordoma cells - UCH-2 (AID 1259356). Note: potency is the fitted concentration of half-maximal effect.
Assay [4] is described as follows: NS1 protein of Zika virus - qHTS assay to identify small molecule inhibitors in human HEK 293 cells (AID 1347053). Note: nearly all actives have a fitted effect of over 55% in size. Note: potency is the fitted concentration of half-maximal effect. A digest of the protocol:
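In this cell-based screen, HEK 293 cultures received compound for one hour before Zika MR766 at MOI = 0.5. NS1 was quantified 24 hours later by TR-FRET, normalized to virus-free wells and infected wells.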

Assay [5] in a line: qHTS of pediatric cancer cell lines to identify multiple opportunities for drug repurposing: Primary screen for TC32 cells (AID 1347089). Note: nearly all actives have a fitted effect of over 60% in size. Note: potency is the fitted concentration of half-maximal effect. In outline: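 In the primary qHTS, MIPE compounds were tested at 11 concentrations (0.78 nM to 46 µM) and NPC compounds at 8 (0.59 nM to 46 µM) on TC32 cells for 48 h. CellTiter-Glo luminescence gave viability.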
Assay [6] is described as follows: Identifying Small Molecule Inhibitors of Pancreatic Cancer Stem Cells (A2780, Spheroid) (AID 1259357).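 Note: spheroids pre-formed over 14 days in stem cell medium on hydrogel; potency is the fitted concentration of half-maximal effect; compound exposure lasted 48 h before the ATP luminescence read.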 The note with it: A2780 spheroid viability. A digest of the protocol:
(§1)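 Endpoint: ATP-based luminescence, 48 h drug exposure. Bortezomib at 9.2 uM final as full-kill control; DMSO vehicle as negative control; activity normalized between vehicle and cell-free wells.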

The nature of assay [7]: Identifying Small Molecule Inhibitors of Pancreatic Cancer Stem Cells (SN12C, Adherent) (AID 1259358).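 Note: potency is the fitted concentration of half-maximal effect; cell survival measured after 48 h of compound exposure.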 The note with it: viability/growth inhibition. A digest of the protocol:
(§2)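 Spheroids grown 14 days in stem cell media on hydrogel-coated nonadherent plates; 2D lines seeded directly. Compounds added after 4 h attachment, 48 h at 37C, 5% CO2; CellTiter-Glo luminescence normalized to DMSO (no inhibition) and no-cell wells (full inhibition).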

The nature of assay [8]: Identifying Small Molecule Inhibitors of Pancreatic Cancer Stem Cells (Panc1, Spheroid) (AID 1259359).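 Note: potency is the fitted concentration of half-maximal effect; compound exposure lasted 48 h before reading.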 The note with it: Panc1 spheroid cancer stem cell viability. In outline: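 Spheroids grown 14 days in stem cell media on nonadherent hydrogel before screening; cells attached 4 h, then compound exposure 48 h at 37C, 5% CO2. CellTiter-Glo luminescence normalized to DMSO (no inhibition) and no-cell wells (full inhibition).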

Assay [9] can be described thus: P-glycoprotein substrates identified in KB-8-5-11 adenocarcinoma cell line, qHTS therapeutic library screen (AID 1346987). Note: nearly all actives have a fitted effect of over 65% in size. Note: potency is the fitted concentration of half-maximal effect. A digest of the protocol:
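Luminescence from CellTiter-Glo, read 5 min after addition, quantified survival of KB-8-5-11 (P-gp-overexpressing) cells exposed to compounds for 72 h. AC50 was derived from concentration-response curves.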

A short description of assay [10]: qHTS assay to identify small molecule inhibitors of chordoma cells - UCH-1 (AID 1259355). Note: nearly all actives have a fitted effect of over 55% in size. In outline:
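Screening used approved and investigational drugs in 15-point titration against 800 seeded cells per well. A fixed combination of auranofin with camptothecin, doxorubicin, rubitecan and topotecan followed compound addition, and growth was scored by CellTiter-Glo after 48hr.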

Assay [11] concerns the target Atrial natriuretic peptide receptor 1 (Homo sapiens) (UniProt P16066). Kind of assay: Natriuretic polypeptide receptor (hNpr1) antagonism - Pilot screen (AID 1347049; calls by dose curve;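 note: agonist-evoked cGMP luminescence read 20 min after hNppA addition; series mostly up to about 58 µM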). In outline:
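cGMP-sensor HEK293/hNpr1 cells, 1500/well, plated overnight at 37C. 2% GloSensor reagent, 2 h RT. Compound (23 nL pin transfer) 30 min RT, baseline luminescence pre-read. 0.1 nM hNppA, 20 min RT, post-read.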

For assay [12], the target named is T1, Tyrosine-protein phosphatase non-receptor type substrate 1 (Homo sapiens) + Leukocyte surface antigen CD47 (Homo sapiens) (UniProt P78324+Q08722). In words: CD47-SIRPalpha protein protein interaction - LANCE assay qHTS validation (AID 1347057; active = well fitted curve in the direction sought with a large enough effect in the signal ratio, with a control signal flat, not every such curve was filed as active; the % refers to the signal ratio; note: series mostly up to about 38 µM). A digest of the protocol: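 Inhibition of soluble CD47/SIRPalpha ectodomain association by titrated compounds, measured as 665/615 nm time-resolved FRET ratio after sequential 30 min room-temperature incubations.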
T1 sequence (P78324 whole entry, looked up, the tested form may be a part): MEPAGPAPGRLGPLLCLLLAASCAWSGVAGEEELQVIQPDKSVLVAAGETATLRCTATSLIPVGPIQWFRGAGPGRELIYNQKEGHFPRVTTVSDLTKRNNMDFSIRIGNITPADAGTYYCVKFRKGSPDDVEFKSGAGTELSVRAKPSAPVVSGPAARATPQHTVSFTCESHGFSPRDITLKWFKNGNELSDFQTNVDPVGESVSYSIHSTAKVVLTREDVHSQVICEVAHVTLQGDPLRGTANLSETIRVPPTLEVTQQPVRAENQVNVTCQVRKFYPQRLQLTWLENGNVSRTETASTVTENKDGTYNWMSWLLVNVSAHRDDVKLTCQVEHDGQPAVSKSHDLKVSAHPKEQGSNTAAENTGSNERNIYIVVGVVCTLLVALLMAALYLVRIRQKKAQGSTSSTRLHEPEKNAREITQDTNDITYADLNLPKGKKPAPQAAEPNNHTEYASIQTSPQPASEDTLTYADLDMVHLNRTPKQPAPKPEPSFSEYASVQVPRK
T1 sequence (Q08722 whole entry, looked up, the tested form may be a part): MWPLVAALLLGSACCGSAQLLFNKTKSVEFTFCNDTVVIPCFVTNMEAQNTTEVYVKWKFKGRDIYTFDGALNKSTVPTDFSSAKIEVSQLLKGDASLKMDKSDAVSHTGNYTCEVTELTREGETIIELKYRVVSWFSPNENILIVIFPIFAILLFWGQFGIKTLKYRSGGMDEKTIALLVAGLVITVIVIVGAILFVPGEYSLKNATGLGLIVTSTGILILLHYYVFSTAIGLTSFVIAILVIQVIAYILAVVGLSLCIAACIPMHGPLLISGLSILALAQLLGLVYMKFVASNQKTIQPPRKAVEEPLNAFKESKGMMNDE

The target of assay [13] is T1, Tyrosine-protein phosphatase non-receptor type substrate 1 (Homo sapiens) + Leukocyte surface antigen CD47 (Homo sapiens). In words: CD47-SIRPalpha protein protein interaction - HTRF assay qHTS validation (AID 1347058; active = well fitted curve in the direction sought with a large enough effect in the signal ratio, not every such curve was filed as active; the % refers to the signal ratio; note: series mostly up to about 38 µM). In outline: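 Soluble extracellular domains (6His-CD47, Avi-tag-biotinylated SIRPalpha) in PBS pH 7.4 with 0.05% IGEPAL CA-630. Compounds were preincubated 30 min at RT with CD47 and anti-His-Eu, then SIRPalpha and SAV-XL665 were added. TR-FRET 665/615 ratio.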

Assay [14] shares this target. Kind of assay: CD47-SIRPalpha protein protein interaction - Alpha assay qHTS validation (AID 1347059).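 Note: bead proximity luminescence from CD47 binding SIRPalpha after compound preincubation with SIRPalpha.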 A digest of the protocol: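 SIRPalpha-biotin 25 nM + cpd, 30 min RT, dark; add CD47-His 12.5 nM, 30 min; add Ni-NTA/SAV beads 10 ug/mL, 30 min; AlphaScreen. Buffer PBS pH 7.4 + 0.05% IGEPAL CA-630. Non-biotinylated SIRPalpha as control inhibitor.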
Assay [15] concerns the target Parathyroid hormone/parathyroid hormone-related peptide receptor (Homo sapiens) (UniProt Q03431). In words: qHTS for PTHR1 Agonists: Optimization Screen against the NCGC LOPAC library (AID 1347079).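 Note: GloSensor cAMP luminescence in HEK-293 GP2 cells expressing human PTHR1 with IBMX.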 A digest of the protocol: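 HEK-293 GP2 cells, PTHR1 + GloSensor cAMP; 3000 cells/well, o/n. Luciferin + IBMX 0.5mM each (stock), 1 hr 37C. Cpd titration, 1 hr 37C. Lum after 15 min RT. Ctrl M-PTH(1-15) top 10uM.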

The target of assay [16] is Atrial natriuretic peptide receptor 2 (Homo sapiens) (UniProt P20594). Kind of assay: Natriuretic polypeptide receptor (hNpr2) antagonism - Pilot subtype selectivity assay (AID 1347050; calls by dose curve). In outline: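 Luminescence from a genetically encoded cGMP luciferase biosensor in hNpr2-expressing HEK293 cells is read before and 20 min after adding 1 nM hNppC. Test compounds, in interplate 1:5 titrations, are added 30-50 min ahead of the agonist.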
Sequence of Atrial natriuretic peptide receptor 2 (Homo sapiens) (P20594 whole entry, looked up): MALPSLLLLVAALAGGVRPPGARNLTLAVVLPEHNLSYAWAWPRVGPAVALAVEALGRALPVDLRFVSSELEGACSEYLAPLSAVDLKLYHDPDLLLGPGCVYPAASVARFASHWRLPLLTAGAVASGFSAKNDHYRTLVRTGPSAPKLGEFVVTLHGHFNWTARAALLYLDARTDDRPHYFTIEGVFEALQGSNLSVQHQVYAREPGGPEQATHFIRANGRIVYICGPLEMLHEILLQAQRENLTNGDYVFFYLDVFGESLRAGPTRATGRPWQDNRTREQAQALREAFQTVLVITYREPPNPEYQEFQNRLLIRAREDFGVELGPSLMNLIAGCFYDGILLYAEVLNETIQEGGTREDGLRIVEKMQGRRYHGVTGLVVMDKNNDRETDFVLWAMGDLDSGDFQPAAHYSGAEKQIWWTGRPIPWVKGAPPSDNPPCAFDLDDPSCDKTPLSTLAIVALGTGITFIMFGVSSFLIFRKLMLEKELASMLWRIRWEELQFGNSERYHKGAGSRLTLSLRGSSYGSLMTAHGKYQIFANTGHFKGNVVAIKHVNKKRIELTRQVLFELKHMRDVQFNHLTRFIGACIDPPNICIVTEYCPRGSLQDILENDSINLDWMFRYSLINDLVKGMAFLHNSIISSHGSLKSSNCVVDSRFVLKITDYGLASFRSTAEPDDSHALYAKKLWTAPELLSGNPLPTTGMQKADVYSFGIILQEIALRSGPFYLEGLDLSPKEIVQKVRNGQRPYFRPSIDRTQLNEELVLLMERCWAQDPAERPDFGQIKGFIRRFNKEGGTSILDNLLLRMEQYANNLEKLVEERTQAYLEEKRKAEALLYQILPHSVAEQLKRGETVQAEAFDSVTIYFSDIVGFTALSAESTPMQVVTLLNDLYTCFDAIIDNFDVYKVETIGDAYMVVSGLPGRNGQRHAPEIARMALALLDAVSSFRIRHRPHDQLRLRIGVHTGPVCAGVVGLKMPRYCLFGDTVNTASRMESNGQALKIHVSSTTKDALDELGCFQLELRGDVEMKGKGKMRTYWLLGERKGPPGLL

The nature of assay [17]: Identifying Small Molecule Inhibitors of Pancreatic Cancer Stem Cells (SN12C, Spheroid) (AID 1259360). Note: potency is the fitted concentration of half-maximal effect. The note with it: SN12C spheroid viability. A digest of the protocol:
as §1

A short description of assay [18]: Identifying Small Molecule Inhibitors of Pancreatic Cancer Stem Cells (A278, Adherent) (AID 1259361). Note: nearly all actives have a fitted effect of over 35% in size. A digest of the protocol: as §2
Assay [19] is described as follows: Identifying Small Molecule Inhibitors of Pancreatic Cancer Stem Cells (Panc1, Adherent) (AID 1259362). Note: potency is the fitted concentration of half-maximal effect. The note with it: viability. In outline: as §1

Sequence of Atrial natriuretic peptide receptor 1 (Homo sapiens) (P16066 whole entry, looked up): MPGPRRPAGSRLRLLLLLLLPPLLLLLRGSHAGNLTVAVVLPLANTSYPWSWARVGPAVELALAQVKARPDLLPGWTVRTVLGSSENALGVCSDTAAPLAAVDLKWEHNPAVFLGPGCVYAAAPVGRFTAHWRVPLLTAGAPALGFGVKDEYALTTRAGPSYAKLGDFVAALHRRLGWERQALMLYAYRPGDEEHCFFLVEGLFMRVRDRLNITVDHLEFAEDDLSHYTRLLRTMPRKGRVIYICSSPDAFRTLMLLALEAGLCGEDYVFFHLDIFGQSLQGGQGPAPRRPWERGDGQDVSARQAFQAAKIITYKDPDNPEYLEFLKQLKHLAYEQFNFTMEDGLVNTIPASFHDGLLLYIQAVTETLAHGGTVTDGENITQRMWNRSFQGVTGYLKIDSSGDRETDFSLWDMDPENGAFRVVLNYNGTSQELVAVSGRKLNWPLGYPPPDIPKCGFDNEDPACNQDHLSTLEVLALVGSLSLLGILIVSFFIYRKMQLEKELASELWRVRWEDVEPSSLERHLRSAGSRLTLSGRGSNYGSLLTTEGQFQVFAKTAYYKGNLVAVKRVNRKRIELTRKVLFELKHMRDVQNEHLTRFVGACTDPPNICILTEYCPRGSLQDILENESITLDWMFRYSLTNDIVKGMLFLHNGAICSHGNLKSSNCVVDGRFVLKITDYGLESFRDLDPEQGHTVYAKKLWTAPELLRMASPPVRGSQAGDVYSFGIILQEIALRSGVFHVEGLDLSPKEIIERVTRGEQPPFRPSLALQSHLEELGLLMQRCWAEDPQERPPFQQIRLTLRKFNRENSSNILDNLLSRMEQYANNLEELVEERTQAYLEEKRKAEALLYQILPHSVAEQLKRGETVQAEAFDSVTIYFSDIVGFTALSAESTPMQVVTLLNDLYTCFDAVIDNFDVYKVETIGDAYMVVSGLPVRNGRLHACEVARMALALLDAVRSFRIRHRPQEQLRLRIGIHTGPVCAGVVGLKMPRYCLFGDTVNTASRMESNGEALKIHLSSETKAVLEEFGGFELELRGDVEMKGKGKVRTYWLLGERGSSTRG
Sequence of Parathyroid hormone/parathyroid hormone-related peptide receptor (Homo sapiens) (Q03431 whole entry, looked up): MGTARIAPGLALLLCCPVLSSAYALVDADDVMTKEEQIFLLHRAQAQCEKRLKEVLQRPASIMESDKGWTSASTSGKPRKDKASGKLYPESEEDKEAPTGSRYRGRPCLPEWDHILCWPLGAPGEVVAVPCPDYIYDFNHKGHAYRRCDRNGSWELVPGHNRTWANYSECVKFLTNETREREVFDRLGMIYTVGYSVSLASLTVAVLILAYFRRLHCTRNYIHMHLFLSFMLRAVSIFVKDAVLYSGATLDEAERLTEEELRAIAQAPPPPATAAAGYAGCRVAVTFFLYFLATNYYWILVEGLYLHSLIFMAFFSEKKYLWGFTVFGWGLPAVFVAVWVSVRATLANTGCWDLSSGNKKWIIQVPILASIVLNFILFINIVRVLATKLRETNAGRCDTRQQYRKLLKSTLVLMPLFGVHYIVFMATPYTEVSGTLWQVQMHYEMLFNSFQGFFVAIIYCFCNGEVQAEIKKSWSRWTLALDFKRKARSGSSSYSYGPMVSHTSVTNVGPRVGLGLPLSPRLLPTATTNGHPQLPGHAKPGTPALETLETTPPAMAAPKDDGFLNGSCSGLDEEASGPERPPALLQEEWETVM

In the case of `NC(=NCCCCCCN=C(N)/N=C(\N)Nc1ccc(Cl)cc1)/N=C(\N)Nc1ccc(Cl)cc1`, the molecule was classed as inactive in assay [1] and in [2]. Besides, the Potency result in assay [3] and in assay [4] was “inactive” in each case.
Regarding `N[C@H](Cc1c[nH]c2ccccc12)C(=O)O`, the molecule was classed as inactive in [1] and in assay [2]. For the same molecule, the Potency result in assay [3], in assay [4] and in assay [5] was “inactive” each time.
Take `Nc1ccn([C@@H]2O[C@H](CO)[C@@H](O)C2(F)F)c(=O)n1`: the molecule was classed as inactive in assay [1] and in assay [2]. Besides, the Potency in [6] was 0.481 µM (active); in assay [7], 0.054 µM (active); in assay [8], 0.0171 µM (active); in [4], 3.16 µM (active); in assay [5], 0.0118 µM (active).
On to `CCCCC(CC)CN=C(N)NC(N)=NCCCCCCN=C(N)NC(N)=NCC(CC)CCCC` (configuration not stated), for which the result in [1] and in assay [2] was inactive. Also, the values for the Potency in assay [3] and in [5] were 25.9 µM (active) and 21 µM (active), respectively.
Take `NC(=O)C(=O)N/N=C/c1ccc([N+](=O)[O-])o1`: the call in assay [1] and in [2] was inactive. In addition, the Potency result in assay [3], in [4] and in assay [5] was “inactive” in each case.
Regarding `COc1cc(N)c(Cl)cc1C(=O)NC1CCN(CCCOc2ccc(F)cc2)CC1OC` (configuration not stated), the molecule was classed as inactive in assay [1] and in [2]. In addition, the Potency entry in [3], in assay [4] and in assay [5] was “inactive” throughout.
Take `CCOc1ccc(Cc2nccc3cc(OCC)c(OCC)cc23)cc1OCC`: the result in assay [1] and in assay [2] was inactive. For the same molecule, the Potency entry in assay [3] and in assay [4] was “inactive” in each case.
Consider `Oc1ccc(Cl)cc1Sc1cc(Cl)ccc1O`, for which the molecule was classed as inactive in assay [1] and in assay [2]. For the same molecule, the Potency result in assay [3] and in assay [4] was “inactive” in each case.
As to `CCCCCCC[N+](CC)(CC)CCCCc1ccc(Cl)cc1`, the molecule was called inactive in [1] and in assay [2]. Moreover, in assay [9], the Potency result was “inactive”.
Regarding `O=C(OCC(O)CO)c1ccccc1Nc1ccnc2cc(Cl)ccc12` (configuration not stated), the call in assay [1] and in assay [2] was inactive. Moreover, the Potency entry in [3] and in [5] was “inactive” in each case.
With `CC(=O)OCC(=O)[C@@]1(O)CC[C@H]2[C@@H]3CCC4=CC(=O)C=C[C@]4(C)[C@H]3[C@@H](O)C[C@@]21C`, the molecule was classed as inactive in assay [1] and in [2]. The Potency result in assay [3], in [4] and in [5] was “inactive” in each case.
Take `Nc1ccc(C(=O)O)cc1`: the molecule was classed as inactive in [1] and in assay [2]. In addition, the Potency result in [3], in assay [4] and in assay [5] was “inactive” throughout.
On to `CCN(CCCCOC(=O)c1ccc(OC)c(OC)c1)C(C)Cc1ccc(OC)cc1` (configuration not stated), for which the molecule was classed as inactive in assay [1] and in [2]. Further, the Potency entry in assay [3], in assay [4] and in [5] was “inactive” in each case.
With `c1ccc(OCc2ccc(CCCN3CCOCC3)cc2)cc1`, the call in assay [1] and in assay [2] was inactive. Also, the Potency entry in assay [3], in assay [4] and in assay [5] was “inactive” in each case.
Turning to `CCCCCCCCCCOCC(O)CN` (configuration not stated), the Potency entry in assay [10] and in [3] was “inactive” in each case.
`CCCCOc1cc(C(=O)NCCN(CC)CC)c2ccccc2n1`: the Potency entry in assay [10] and in [3] was “inactive” throughout.
As to `CNCCC=C1c2ccccc2CCc2ccccc21`, the result in [11], in [12], in assay [13] and in assay [15] was inactive. Besides, the Potency result in [14] was “inactive”.
As to `COc1cc(NS(C)(=O)=O)ccc1Nc1c2ccccc2nc2ccccc12`, the call in assay [11], in assay [16] and in assay [15] was inactive.
With `CC(=O)Oc1ccc(C(=C2CCCCC2)c2ccc(OC(C)=O)cc2)cc1`, the molecule was called inactive in assay [1]. The Potency entry in assay [10], in assay [3], in assay [4] and in assay [5] was “inactive” in each case.
Turning to `COc1cc2c(cc1O)CC[C@@H]1[C@@H]2CC[C@]2(C)[C@@H](O)CC[C@@H]12`, the result in [1], in [11], in assay [12], in assay [13] and in assay [15] was inactive. Also, the Potency in assay [7] is 2.35 µM (active); in [17], 5.9 µM (active); in [19], 1.05 µM (active). Besides, the IC50 (viability decrease) in assay [18] was 0.935 µM (active). In addition, the Potency entry in [4] and in assay [14] was “inactive” in each case.
As to `C[C@]12CC[C@@H]3c4ccc(O)cc4CC[C@H]3[C@@H]1C[C@@H](O)[C@@H]2O`, the molecule was classed as inactive in assay [1]. For the same molecule, the Potency result in assay [10], in assay [3], in assay [9], in [4] and in assay [5] was “inactive” throughout.
As to `COc1cc2c(cc1OC)C(=O)C(CC1CCN(Cc3ccccc3)CC1)C2` (configuration not stated), the molecule was classed as inactive in assay [1]. The Potency result in assay [10], in assay [3], in [4] and in [5] was “inactive” in each case. In [9], the Potency is 8.2 µM (active).
With `CC(C)(C)CC(C)(C)c1ccc(OCCOCC[N+](C)(C)Cc2ccccc2)cc1`, the molecule was called inactive in assay [1]. For the same molecule, in assay [9], the Potency result is “inactive”. In assay [4], the Potency is 12.6 µM (active).
`CN(C)/N=N/c1nc[nH]c1C(N)=O`: the molecule was called inactive in assay [1]. For the same molecule, the Potency result in assay [3] and in assay [4] was “inactive” in each case.
With `CCC(NC(C)C)C(O)c1ccc(O)c(O)c1` (configuration not stated), the outcome in [1], in assay [11], in assay [16] and in assay [12] was inactive. The Potency result in assay [9], in assay [4] and in assay [14] was “inactive” each time.
For the molecule `COc1cc(OC)cc(OC)c1`, the molecule was called inactive in [1]. For the same molecule, the Potency result in assay [3], in assay [9], in assay [4] and in assay [5] was “inactive” in each case.
Turning to `CC(Cc1cccc(C(F)(F)F)c1)NCCOC(=O)c1ccccc1` (configuration not stated), in assay [1], the result was inactive. Moreover, the Potency result in assay [10], in assay [3], in [4] and in assay [5] was “inactive” throughout.
As for `CNCC[C@@H](Oc1ccccc1C)c1ccccc1`, the call in assay [1] was inactive. In addition, the Potency result in [9], in assay [4] and in [5] was “inactive” each time.
